What is called inhibition is the change of the read-out against control, counted positive when it falls.

SMILES strings stand for the structures. Out of some 190,000 compounds screened, about 810 (0.43%) were called active. The sample as a whole holds a higher share of actives than the screen did. Values without a mark were called inactive. Rule as the data show it: active = inhibition above about 50%; inactive = the rest.

Chain of Mannose-6-phosphate isomerase (Homo sapiens) (P34949 whole entry, looked up): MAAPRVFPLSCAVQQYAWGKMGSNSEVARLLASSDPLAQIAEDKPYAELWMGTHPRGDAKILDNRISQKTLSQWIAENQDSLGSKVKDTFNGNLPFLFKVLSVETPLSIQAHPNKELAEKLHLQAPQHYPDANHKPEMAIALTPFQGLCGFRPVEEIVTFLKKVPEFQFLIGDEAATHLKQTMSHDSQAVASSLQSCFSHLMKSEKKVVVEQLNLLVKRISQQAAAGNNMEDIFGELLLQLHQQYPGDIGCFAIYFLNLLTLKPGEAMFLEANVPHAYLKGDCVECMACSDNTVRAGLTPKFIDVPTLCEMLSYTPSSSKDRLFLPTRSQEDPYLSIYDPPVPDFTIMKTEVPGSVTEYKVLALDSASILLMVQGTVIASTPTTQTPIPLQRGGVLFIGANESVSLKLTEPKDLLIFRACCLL

This experiment has as its target Mannose-6-phosphate isomerase (Homo sapiens) (UniProt P34949). Kind of experiment: MPI enzyme activity inhibition – biochemical, fluorescence intensity, coupled assay, primary screen (AID 1209).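 Also: plate controls were DMSO vehicle for no effect and wells lacking substrate for full effect.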 The following applies: purified PMI enzyme, at 20 µM, hits give high values.
Take `Cc1ccnc(N2C3CCC2CC(O)(c2ccccc2)C3)n1` (configuration not stated): the inhibition is -0.2%.

On to `O=C(O)c1ccc2c(c1)C(=O)N(c1cccc(-c3nc4ccccc4s3)c1)C2=O`, for which the inhibition was 102% (active).

With `COc1ccc(OC)c(-c2nnc(NC(=O)C(C)Sc3nncn3C)s2)c1` (configuration not stated), the inhibition was 97.9% (active).

Consider `Cc1csc(=Nc2c(C)n(C)n(-c3ccccc3)c2=O)n1-c1ccccc1`, for which the inhibition is 1.6%.

For the compound `CCOC(=O)C1CCN(S(=O)(=O)Cc2ccccc2)CC1`, the inhibition is -11.2%.

As to `COc1ccc2c(C#N)c3ccccn3c2c1`, the inhibition was 39.7%.

For `Cc1ccc(C(C(=O)NC2CCCCC2)N2CCC3(CC2)OCCO3)cc1` (configuration not stated), the inhibition was 1.6%.

`O=C(COC(=O)Cc1ccc(Br)cc1)NC1CCCCC1`: the inhibition is -3.4%.

Consider `Cc1ccc(-c2cn3c(n2)SCC3)cc1`, for which the inhibition is -3.8%.

As to `O=C(Nc1cnn(Cc2ccc(F)cc2)c1)C(c1ccccc1)c1ccccc1`, the inhibition was 16%.

With `O=C(NCCCn1ccnc1)c1cc(-c2ccc(Br)cc2)on1`, the inhibition is -3.5%.

For `Cc1conc1NC(c1cccs1)c1ccc2cccnc2c1O` (configuration not stated), the inhibition is 13%.

On to `Cc1cc([N+](=O)[O-])nn1CCCC(=O)NCc1ccc(F)cc1`, for which the inhibition was -9.8%.

Take `CCc1cccc2c(C(=O)Cn3nnc(-c4ccc(OC)c(OC)c4)n3)c[nH]c12`: the inhibition is 13.9%.

`Cc1ccc(-n2c(SCC(=O)N(C)C3CCS(=O)(=O)C3)nc3ccccc3c2=O)cc1` (configuration not stated): the inhibition is -4.5%.

In the case of `CN(CCO)c1nc(N)c2c(N)nc3c(c2c1C#N)CC(=O)N3Cc1cccs1`, the inhibition was 13.6%.

Take `NC(=O)C1CCN(C(=S)c2ccc(-c3ccc(Br)cc3)o2)CC1`: the inhibition is -10%.

For `COc1ccccc1OCC(=O)Nc1ccc(O)cc1C(=O)O`, the inhibition was -4%.

As for `CCOc1ccccc1N1C(=O)CC(Sc2n[nH]c(-c3ccccc3)n2)C1=O` (configuration not stated), the inhibition is 36%.

As to `CCOC(=O)CSc1nc(C(C)(C)C)cc(C(F)(F)F)c1C#N`, the inhibition was 5.9%.

In the case of `C/C=C/c1c(F)c(F)c(Oc2ccc(C(=O)O)cc2)c(F)c1F`, the inhibition is -3.5%.

Consider `O=C(NNC(=O)C1CCCN(S(=O)(=O)c2cccc(F)c2)C1)C1CC1` (configuration not stated), for which the inhibition is 6.8%.

As to `COC(=O)c1ccc(C(=O)OC)c(NC(=O)C(C)(C)C)c1`, the inhibition is -4.3%.

For `Cc1ccc(NCc2ccccc2O)cc1C`, the inhibition was 19.9%.

With `COc1ccc(C(c2sc3nc(C)nn3c2O)N2CCCCC2)cc1` (configuration not stated), the inhibition is -1.5%.

Consider `Cc1ccsc1/C=C/c1ccc2cccc(O)c2n1`, for which the inhibition is -6.3%.

`O=C(CSCc1ccc(Br)cc1)N=Nc1c(O)[nH]c2ccccc12`: the inhibition was 4.5%.

Turning to `CCOCc1nnc(NC(=O)CSc2ccccc2)s1`, the inhibition was 6.1%.

For `O=C1NN=C(c2ccccc2)CC1c1ccc(Cl)cc1Cl` (configuration not stated), the inhibition is 4.2%.

On to `NS(=O)(=O)c1ccc(CCNC(=O)c2ccc3nc4ccc(Cl)cc4c(=O)n3c2)cc1`, for which the inhibition was -11.6%.

As to `CCOC(=O)COc1ccc(S(=O)(=O)NCC2CCCO2)cc1` (configuration not stated), the inhibition is -1.8%.

As for `Cc1cccc(NCCC(=O)c2ccc([N+](=O)[O-])cc2)c1C`, the inhibition was 76.2% (active).

Regarding `Cc1ccc(OC(=O)C(F)(F)F)c2c1NCCC2`, the inhibition is 16.6%.

For the compound `Cc1sc(NC(=O)c2ccccc2)c(C(=O)NCCN(C)C)c1C`, the inhibition was -8.6%.

Take `O=C(Nc1ccc(Cl)cc1)NC1CCCc2ccccc21` (configuration not stated): the inhibition is 2.6%.

Turning to `N#Cc1ccc(OCC(=O)NCCc2ccc(S(N)(=O)=O)cc2)cc1`, the inhibition was -7%.

Regarding `Oc1cccc(/C=N/NC(=S)NCCN2CCOCC2)c1O`, the inhibition was 66.9% (active).

Consider `Cc1c(Nc2cc(N3CCCCCC3)c3nonc3c2[N+](=O)[O-])c(=O)n(-c2ccccc2)n1C`, for which the inhibition is 55% (active).

For `Clc1ccc(CN2CCN(/N=C/c3cccnc3)CC2)cc1`, the inhibition is 85.6% (active).

With `Nc1nonc1-c1noc(N2CCCCC2)n1`, the inhibition was 6%.

With `COc1ccccc1NC(=O)N(Cc1cccs1)Cc1cc2cc3c(cc2[nH]c1=O)OCO3`, the inhibition was 9.9%.

Take `COc1ccc(CNC(=O)C/C(C)=N/NC(=O)Cc2ccc(OC)cc2)cc1`: the inhibition was -4%.

Take `Cc1ccc(C2CC(C(F)(F)F)n3ncc(C(=O)NCc4ccco4)c3N2)cc1` (configuration not stated): the inhibition is 108% (active).

Turning to `COc1ccc(C2CC(c3ccccc3)=NN2C(=S)Nc2ccccc2)cc1` (configuration not stated), the inhibition was 9.4%.

Turning to `O=C(C(=O)N1CCN(c2ccc(F)cc2)CC1)N1CCCCC1`, the inhibition was 9.4%.

For `CCS(=O)(=O)N1CCC(C(=O)NCc2cccnc2)CC1`, the inhibition is 4.6%.

In the case of `CNCc1ccccc1Sc1ccc(O)c(O)c1`, the inhibition was 74.9% (active).

In the case of `O=C(CSc1nccc(=O)[nH]1)Nc1ccc(F)c(Cl)c1`, the inhibition is 1.7%.

As to `Cc1c(Cc2ccc3c(c2)OCO3)sc(NC(=O)c2cccc3ccccc23)c1C(N)=O`, the inhibition is 56.7% (active).

For the compound `C#CCOCCOCCOCCNc1nc(N2CCN(C(=O)C([C@@H](C)CC)n3cc(C(N)Cc4ccc(O)cc4)nn3)CC2)nc(N2CCN(C(=O)[C@H](CCC(=O)O)n3cc(C(N)CC(C)C)nn3)CC2)n1` (some centres not stated), the inhibition was -18.6%.

On to `Cc1nnc(Sc2cc(NCCO)c([N+](=O)[O-])c3nonc23)s1`, for which the inhibition is -0.7%.

Turning to `COc1ccc(Nc2cc(C)nc3ccccc23)cc1`, the inhibition was 16%.

In the case of `Cc1cc(C)n(C(=O)c2ccncc2)n1`, the inhibition was 6.1%.

Consider `COc1ccc(Nc2nc3ccc(OC)cc3s2)cc1`, for which the inhibition is -0.9%.

On to `O=C(CN1C(=O)NC2(CCc3ccccc3C2)C1=O)Nc1ccc(Cl)cc1F` (configuration not stated), for which the inhibition was 8.5%.

As for `Cc1ccc(S(=O)(=O)c2ccc(C)cc2)cc1`, the inhibition was -0.6%.

In the case of `Cc1oc2c(O)c(O)ccc2c(=O)c1-c1cnn(-c2ccccc2)c1`, the inhibition was 79.5% (active).

On to `CCOC(=O)C1=C(C)NC2(O)c3ccccc3C(=O)C12O` (configuration not stated), for which the inhibition is 12.1%.

As for `N#CCCN(C(=O)CSc1ccc2c(c1)OCCO2)c1ccccc1`, the inhibition is 3.1%.

As to `COC(=O)Cc1c(C)nc2nc(-c3ccco3)[nH]n2c1=O`, the inhibition was -34.2%.

As for `O=C1NCCCC2c3c(cc(Br)c(O)c3Br)OC12N1CCCCC1` (configuration not stated), the inhibition was 24.7%.

On to `O=C(CN1CCN(Cc2ccccc2)CC1)N1CCCCCC1`, for which the inhibition was 60.7% (active).

Take `CC1(C)CC(N2CCCCC2)=CC(=[N+]2CCCCC2)C1`: the inhibition is 34.9%.

Turning to `COc1ccccc1NS(=O)(=O)c1cc(NC(C)=O)ccc1N1CCCCC1`, the inhibition was 52.7% (active).

For the compound `CCOC(=O)c1oc2ccccc2c1NC(=O)CN1CCOCC1`, the inhibition is -0.8%.

As for `C/C(=N\NC(=O)c1ccc([N+](=O)[O-])cc1)c1c(O)cc(C)oc1=O`, the inhibition was -40.7%.

For the compound `Nc1cc2nc[nH]c2cc1N`, the inhibition is 68.3% (active).
